FGF22 binding: binders of recombinant human FGF22 by thermal shift. SYPRO orange fluorescence; percent of sucrose octasulfate shift, DMSO zero. activity (Tm shift, normalised), % at 9.99 µM. 340,000 tested, 1.5% active. AID 651658;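 active = mean Tm shift, scaled 0 neutral to 100 positive control, at about 1.3% or above, every replicate too, limit read from the data; inconclusive = no clear call, values can overlap the other calls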
ERAP1 inh: blocks human ERAP1 aminopeptidase activity; 340,000 tested, 0.15% active; recombinant ERAP1, Leu-AMC fluorescence, 60 min; inhibition, % at 10.7 µM; AID 652197; Q9NZ08;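 active = mean replicate inhibition of at least 30%, or all replicates individually reaching that 30% level; inactive = mean below 30% and not every replicate reaching it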
Target sequence (Q9NZ08 whole entry, looked up): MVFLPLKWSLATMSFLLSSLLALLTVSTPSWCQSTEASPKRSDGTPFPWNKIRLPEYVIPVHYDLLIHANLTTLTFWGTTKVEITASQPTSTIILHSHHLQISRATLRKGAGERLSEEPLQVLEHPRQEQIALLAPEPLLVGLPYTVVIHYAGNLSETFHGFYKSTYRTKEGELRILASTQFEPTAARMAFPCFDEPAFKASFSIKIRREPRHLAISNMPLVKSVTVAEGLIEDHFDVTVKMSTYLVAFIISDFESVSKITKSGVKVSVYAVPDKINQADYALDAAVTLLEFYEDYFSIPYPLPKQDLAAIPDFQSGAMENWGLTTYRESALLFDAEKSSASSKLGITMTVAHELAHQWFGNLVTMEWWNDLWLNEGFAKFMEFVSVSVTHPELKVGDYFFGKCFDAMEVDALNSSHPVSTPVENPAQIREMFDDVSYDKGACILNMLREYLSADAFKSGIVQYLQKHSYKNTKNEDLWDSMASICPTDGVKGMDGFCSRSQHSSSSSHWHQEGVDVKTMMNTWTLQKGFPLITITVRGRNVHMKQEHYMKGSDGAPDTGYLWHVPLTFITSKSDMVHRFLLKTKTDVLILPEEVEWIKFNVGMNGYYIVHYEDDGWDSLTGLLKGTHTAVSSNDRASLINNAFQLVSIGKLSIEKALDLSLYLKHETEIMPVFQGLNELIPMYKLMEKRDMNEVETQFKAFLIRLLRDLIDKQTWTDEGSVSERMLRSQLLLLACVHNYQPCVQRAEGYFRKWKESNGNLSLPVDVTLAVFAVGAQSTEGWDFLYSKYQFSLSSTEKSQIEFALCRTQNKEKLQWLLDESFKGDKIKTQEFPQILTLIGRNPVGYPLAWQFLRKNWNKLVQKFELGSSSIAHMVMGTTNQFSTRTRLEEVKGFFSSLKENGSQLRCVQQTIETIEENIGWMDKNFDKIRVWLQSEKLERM
RAD52 anneal inh: RAD52 (human) annealing inhibition; inhibition, % at 18.7 µM; AID 651710; 360,000 tested, 0.46% active; recombinant RAD52 DNA annealing, FRET fluorescence;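 active = every replicate showing at least 50% inhibition; inconclusive = mean inhibition at least 50% but not in every replicate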
DENV2 CPE: protects cells from dengue virus 2 cytopathic effect; DENV2-infected cells, cytopathic effect rescue, plate reader; CPE inhibition, % at 9.99 µM; 350,000 tested, 1.7% active; in the data active = CPE inhibition above about 20%, passing the limit was not always enough; inconclusive = no clear call, values can overlap the other calls; tested in BHK-21 cells
MLL AF4-AF9 inh: MLL-AF4/AF9 protein interaction inhibition. AlphaScreen, biotin-AF4 peptide binding to FLAG-AF9. P42568. inhibition, % at 10 µM. 350,000 tested, 0.47% active;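 active = every replicate reaching a set inhibition limit, whatever the replicate mean, cut at about 25% in these data; inconclusive = mean inhibition reaches that limit but some replicates miss it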
Large screens that a line does not name were inactive; ! = not confirmed by another sample. Compounds with a hit are over-represented: about 4% of the library has one in this group of screens.

O=C(C[C@H]1CC[C@H](NC(=O)c2cccc(F)c2)[C@H](CO)O1)NCCN1CCCC1	none
Cn1c2c(c3ccccc31)CCN1CCC[C@]21c1ccccc1	MLL AF4-AF9 inh 26
COc1ccc2c3c([nH]c2c1)[C@H](CO)N(C(=O)Nc1ccc(F)cc1)CC31CCN(S(=O)(=O)c2ccccc2)CC1	DENV2 CPE inconclusive (no result: FGF22 binding, ERAP1 inh, RAD52 anneal inh)
Cc1ccc(-c2cnc3c(c2)C(=O)N([C@@H](C)CO)C[C@H](C)[C@H](CN(C)C(=O)c2ccc(F)cc2)O3)cc1	none
CO[C@H]1CN(C)C(=O)c2cc(NS(=O)(=O)CC(F)(F)F)ccc2OC[C@H](C)N(Cc2cccnc2)C[C@H]1C	none
CC(=O)Nc1ccc(NC2=C(Cl)C(=O)c3ccccc3C2=O)cc1	none
Cc1cc2nc(C(C)(C)C)cc(N)n2n1	none
COc1ccc(OC)c(CN2CCN(C(=O)c3ccc(C)c(S(=O)(=O)Nc4ccccc4OC)c3)CC2)c1	MLL AF4-AF9 inh 32.7
Oc1cc2c(cc1O)C1c3ccc(O)c(O)c3OCC1(O)C2 (stereo not drawn)	MLL AF4-AF9 inh 40
O=C(NC(C(=O)N1CCCC1C(=O)NC1CCCC1)c1ccccc1)c1cccs1 (stereo not drawn)	DENV2 CPE 47 (no result: MLL AF4-AF9 inh)
COc1ccc(C#Cc2ccc3c(c2)[C@@H]2[C@@H](CCN2C(=O)c2ccncc2)[C@@H](CO)N3C)cc1	RAD52 anneal inh 62.3
Cc1ccc(C2=NN(C(=O)c3ccco3)C(O)(C(F)(F)F)C2)cc1 (stereo not drawn)	FGF22 binding 44
O=C(COc1cccnc1[N+](=O)[O-])NCc1cccs1	none
C[C@H](CO)N1C[C@H](C)[C@H](CN(C)C(=O)Nc2cccc(C(F)(F)F)c2)OCc2ccccc2-c2c(n(C)c3ccccc23)C1=O	DENV2 CPE 25.1
COc1ccccc1C(=O)NCCC(=O)N1CCN(C(C)=O)CC1	DENV2 CPE 50
O=C(NCC[C@H]1CC[C@H](NC(=O)C2CCC2)[C@H](CO)O1)c1cnccn1	none
CCCNC(=O)N(C)C[C@@H]1Oc2ncc(Br)cc2C(=O)N([C@H](C)CO)C[C@H]1C	DENV2 CPE inconclusive
COC(=O)C[C@H]1C[C@H]2c3cc(NS(=O)(=O)c4ccccc4)ccc3O[C@H]2[C@@H](CO)O1	none (no result: ERAP1 inh, RAD52 anneal inh, MLL AF4-AF9 inh)
Cc1ccc(S(=O)(=O)Nc2ccc3c(c2)C(=O)N([C@@H](C)CO)C[C@H](C)[C@H](CN(C)C(=O)CCC(F)(F)F)OCCCC[C@@H](C)O3)cc1	none (no result: FGF22 binding)
COCC(=O)N1C[C@@H](C)[C@H](OC)CN(C)C(=O)c2cc(NC(=O)c3ccc(OC)cc3)ccc2OC[C@@H]1C	none
CCOC(=O)C1=CC[C@@H](c2ccc(OC)cc2)N(S(=O)(=O)c2ccc(C)cc2)[C@H]1CC	none
COc1ccc(CN(C)C[C@@H]2OCCCC[C@H](C)Oc3ccc(NC(=O)Cc4ccccc4)cc3C(=O)N([C@H](C)CO)C[C@@H]2C)cc1	DENV2 CPE 27.5 (no result: ERAP1 inh, RAD52 anneal inh, MLL AF4-AF9 inh)
CCOC(=O)N1CCN(C2=C(NS(=O)(=O)c3ccc(Br)cc3)C(=O)c3ccccc3C2=O)CC1	MLL AF4-AF9 inh 32.5
Nc1cccc(S(=O)(=O)c2ccc(N)c(N)c2)c1	FGF22 binding 43
O=C(c1ccccc1)c1sc(N2CCOCC2)nc1-c1ccccc1	FGF22 binding 44.0
CCCN(C(=O)c1cccc(S(=O)(=O)N2CCN(Cc3ccccc3)CC2)c1)C1CCS(=O)(=O)C1 (stereo not drawn)	none
C[C@@H]1CN([C@@H](C)CO)C(=O)c2cc(C#CCN(C)C)cnc2O[C@H]1CN(C)C(=O)c1cccnc1	none
CCC(CC)c1nnc(NC(=O)C2CCCO2)s1 (stereo not drawn)	FGF22 binding 43
COc1ccc2c3c(n(C)c2c1)[C@H](CO)N(C(=O)Nc1ccc(F)cc1)CC31CN(CC2CCOCC2)C1	none
COc1ccc(-c2sc(Nc3ccccc3)n[n+]2-c2ccccc2)cc1Br	none (no result: DENV2 CPE)
CN(C)C(=O)c1ccc(-c2ccc(C3[C@H]4CNC[C@@H]3N4C(=O)NC3CCCC3)cc2)cc1 (stereo partly drawn)	DENV2 CPE 72 (no result: FGF22 binding)
CCn1c(=O)n(CC)c2cc(N3CCCC3)c(NC(=O)c3ccc(C)cc3)cc21	DENV2 CPE 36
C[C@@H]1CN([C@@H](C)CO)C(=O)c2cc(NC(=O)NC3CCCCC3)ccc2O[C@@H](C)CCCCO[C@@H]1CN(C)Cc1ccc2c(c1)OCO2	none
CNS(=O)(=O)c1cccc(C(=O)OCC(=O)N2CCCC2)c1	none
CCOc1cc(N2CCOCC2)c(OCC)cc1NC(=O)c1ccc(OC(C)C)cc1	FGF22 binding 43.4
c1cc(Nc2cccc3nccnc23)c2nccnc2c1	MLL AF4-AF9 inh 25.7
CCC(=O)N1CC2(CN(Cc3ccccc3Cl)C2)c2c([nH]c3cc(OC)ccc23)[C@H]1CO	MLL AF4-AF9 inh 30
O=S(=O)(CCN1CCCCC1)CCS(=O)(=O)CCN1CCCCC1	FGF22 binding 44
CC(C)C[C@H](NC(=O)Nc1cccc(Br)c1)C(=O)O	FGF22 binding 44.2
CCOc1cc(/C=N/NC(=O)C(=O)NC2CC2)cc(Br)c1O	DENV2 CPE 47
CN1C(=O)CN(CCN2CC(=O)N(C)C(=O)C2)CC1=O	FGF22 binding 43
O=C(Nc1cccc2ccccc12)OCc1ccccc1	FGF22 binding 43.8, DENV2 CPE inconclusive
COc1ccccc1-c1cnc2c(c1)C(=O)N([C@@H](C)CO)C[C@H](C)[C@H](CN(C)Cc1ccncc1)O2	none
COCC(=O)N(C)C[C@@H]1Oc2ncc(C3=CCCC3)cc2C(=O)N([C@@H](C)CO)C[C@H]1C	none
COCCNC(=O)C[C@@H]1CC[C@H]2[C@@H](COC[C@H](O)CN2S(=O)(=O)c2ccccc2C)O1	none
C[C@H]1CCCCO[C@H](CN(C)C(=O)NC2CCCCC2)[C@@H](C)CN([C@@H](C)CO)C(=O)c2cc(NC(=O)Nc3ccccc3)ccc2O1	DENV2 CPE 26.9
CCN(CC)C(=O)C1=C(C)N(Cc2ccc(OC)cc2)C(=O)C(CC(=O)NCCCN(C)C)C1 (stereo not drawn)	FGF22 binding 44
COc1ccc(C(=O)NCCSCc2ccco2)cc1OC	none
CCN(CC)c1ccc(/C=N/N2CCN(Cc3ccccc3Cl)CC2)cc1	MLL AF4-AF9 inh 26
COc1ccc(NC(=O)Nc2cccc3c2O[C@H](CN(C)S(=O)(=O)c2ccccc2)[C@@H](C)CN([C@@H](C)CO)C3=O)cc1	none
O=C1N=c2ccccc2=C1c1sc(NS(=O)(=O)c2ccccc2)nc1O	none
C[C@@H]1CN([C@@H](C)CO)S(=O)(=O)c2ccc(Br)cc2O[C@H]1CN(C)C(=O)c1ccncc1	FGF22 binding 43.0!
Cc1ccc(S(=O)(=O)N[C@@H]2C=C[C@@H](CC(=O)NCCc3ccncc3)O[C@H]2CO)cc1	none
c1ccc2nc(-c3nccs3)ccc2c1	FGF22 binding 43.8
CCN1C(=O)C2(SC(NC(C)=O)=NN2C(C)=O)c2cc(C)cc(C)c21 (stereo not drawn)	DENV2 CPE inconclusive, MLL AF4-AF9 inh 50

High-throughput results: PubChem BioAssay, Broad Institute
